Data taken from PubChem BioAssay (NCATS).
Results filed as inconclusive are left out. Where a call stands in place of a potency, no number is given. Activity calls are given as the source filed them. The call rests on the fitted dose curve; in most records, active means well fitted curve in the direction sought with a large enough effect; inconclusive means small, poorly fitted or top-dose-only effect, or another doubt; inactive means no such curve, though single readings can be large; an effect the other way counts as inactive or inconclusive.

Assays:
[1] = target: Glutathione peroxidase 1 (Homo sapiens) (UniProt P07203); test: Primary qHTS Assay for Inhibitors of Recombinant Selenoprotein Glutathione Peroxidase 1 (GPX1) (AID 1845191); further: nearly all actives have a fitted effect of over 65% in size
Chain of Glutathione peroxidase 1 (Homo sapiens) (P07203 whole entry, looked up): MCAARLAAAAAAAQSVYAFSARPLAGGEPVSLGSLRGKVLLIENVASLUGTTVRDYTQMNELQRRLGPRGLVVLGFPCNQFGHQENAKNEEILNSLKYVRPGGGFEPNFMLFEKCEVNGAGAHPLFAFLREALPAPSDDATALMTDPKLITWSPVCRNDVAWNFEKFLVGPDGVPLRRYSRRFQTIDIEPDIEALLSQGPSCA
In short: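 Recombinant GPX1 (10 nM final) was preincubated with compound for 30 min at room temperature, then reacted with 1 mM GSH, 0.5 mM CHP, 0.5 mM NADPH and 100 nM glutathione reductase; NADPH fluorescence (340/450 nm) was read at 0 and 15 min.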

[2] = target: Phospholipid hydroperoxide glutathione peroxidase GPX4 (Homo sapiens) (UniProt P36969); test: Primary qHTS Assay for Inhibitors of Recombinant Selenoprotein Glutathione Peroxidase 4 (GPX4) (AID 1845192); further: nearly all actives have a fitted effect of over 65% in size; further: potency means the concentration at half of the fitted maximal effect
Chain of Phospholipid hydroperoxide glutathione peroxidase GPX4 (Homo sapiens) (P36969 whole entry, looked up): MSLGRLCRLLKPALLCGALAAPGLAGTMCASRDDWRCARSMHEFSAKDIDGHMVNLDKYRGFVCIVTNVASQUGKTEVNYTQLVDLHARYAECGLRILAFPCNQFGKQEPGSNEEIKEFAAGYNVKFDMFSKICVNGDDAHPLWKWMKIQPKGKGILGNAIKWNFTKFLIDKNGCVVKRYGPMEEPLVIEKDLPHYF
In short: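 GR-coupled readout: 100 nM GR, 1 mM GSH, 0.5 mM NADPH; NADPH fluorescence (ex 340/em 450 nm) read at t=0 and after 15 min RT. GPX4 200 nM, preincubated 30 min with compound; substrate 0.5 mM CHP.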

[3] = target: Luciferin 4-monooxygenase (Photinus pyralis) (UniProt P08659); test: Primary firefly luciferase (FLuc) qHTS assay for identification of artifact compounds. (AID 1845220); further: nearly all actives have a fitted effect of over 60% in size; further: potency means the concentration at half of the fitted maximal effect
In short: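 Reaction readout was CCD-imaged luminescence, taken 5 min after adding 10 nM purified firefly enzyme to compound-treated wells holding 10 uM luciferin and ATP in pH 7.6 buffer.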

[4] = Primary fluorescence-based thiol-reactive (MSTI) qHTS assay for identification of artifact compounds. (AID 1845221); further: nearly all actives have a fitted effect of over 65% in size; further: potency means the concentration at half of the fitted maximal effect
In short: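 A multi-concentration qHTS design tested compounds against 4 uM MSTI, pH 7.4 phosphate-buffered saline. Plates were protected from light for 1 h at room temperature before imaging fluorescence.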

[5] = test system: Nanoluciferase (engineered Oplophorus gracilirostris luciferase); test: Primary Nanoluciferase (NLuc) qHTS assay for identification of artifact compounds. (AID 1845222); further: potency means the concentration at half of the fitted maximal effect
In short: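 Concentration-response data were obtained by luminescence after 5 min with Nano-Glo substrate at 1:100. The enzyme was diluted S16 NLuc-expressing cell medium, preincubated with compound for 15 min at RT. Curves were fitted with a 4-parameter Hill model.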

Row | Compound | Potency [1] | Potency [2] | Potency [3] | Potency [4] | Potency [5]
1 | CNC1CCC(N(Cc2cccc(-c3ccncc3)c2)C(=O)c2sc3c(F)ccc(F)c3c2Cl)CC1 (stereo not given) | inactive | inactive | inactive | inactive | inactive
2 | Cc1nc(N)sc1-c1ccnc(Nc2ccc(N3CCOCC3)cc2)n1 | inactive | inactive | 5.36 µM (active) | 1.5 µM (active) | inactive
3 | CN[C@@H](C)C(=O)N[C@H]1CN(C(=O)CC(C)C)CC[C@H]2CC[C@@H](C(=O)NC(c3ccccc3)c3ccccc3)N2C1=O | inactive | inactive | inactive | inactive | inactive
4 | COc1cc2c(cc1OC)CN(CCc1ccc(NC(=O)c3cc(OC)c(OC)cc3NC(=O)c3cnc4ccccc4c3)cc1)CC2 | inactive | inactive | inactive | inactive | inactive
5 | Cc1c(NC(=O)c2ccc(C(C)(C)C)cc2)cccc1-c1cn(C)c(=O)c(Nc2ccc(C(=O)N3CCOCC3)cc2)n1 | inactive | inactive | 5.88 µM (active) |  | inactive
6 | NC(=O)c1cccc(-c2cc(Nc3ccc(OC(F)(F)F)cc3)ncn2)c1 | inactive | inactive | inactive | inactive | inactive
7 | C=C1C(=O)[C@@]23C(CC[C@@H]1[C@H]2O)[C@@]12CO[C@]3(O)[C@@H](O)[C@@H]1C(C)(C)CC[C@@H]2O (stereo not given in full) | inactive | inactive | inactive | inactive | inactive
8 | CN(C[C@@H]1COCCO1)S(=O)(=O)Nc1ccc2ccc3ncc(-c4cnn(C)c4)cc3c(=O)c2c1 | inactive | inactive | inactive | inactive | inactive
9 | O=C(NCc1ccccc1)c1csc(Nc2ccncn2)n1 | inactive | inactive | inactive | inactive | inactive
10 | CC(C)(C)c1cc(C(=O)O)c(NC(=O)Nc2ccc3[nH]ncc3c2)s1 | inactive | inactive | 16.9 µM (active) | 1.06 µM (active) | inactive
11 | CNC(=O)c1ccc2cc(C3(O)CCn4cncc43)ccc2c1 (stereo not given) | inactive | inactive | inactive | inactive | inactive
12 | O=c1cc(CN2CCOCC2)occ1OCCCCCSc1ccnc2cc(C(F)(F)F)ccc12 | inactive | inactive | inactive | inactive | inactive
13 | CC(C)(C)NC(=O)Nc1cccc(Nc2ncc(F)c(NC(C)(C)CO)n2)c1 | inactive | inactive | inactive | inactive | inactive
14 | CC(C)C(=O)Oc1ccc(CO)cc1[C@H](CCN(C(C)C)C(C)C)c1ccccc1 | inactive | inactive | inactive | inactive | inactive
15 | COc1ncc(-c2ccc3nccc(-c4ccnnc4)c3c2)cc1NS(=O)(=O)c1ccc(F)cc1F | inactive | inactive | inactive | inactive | inactive
16 | COc1cc(N2CCC(N3CCN(C)CC3)CC2)ccc1Nc1ncnc(Nc2ccccc2S(=O)(=O)C(C)C)n1 | inactive | inactive | inactive |  | inactive
17 | O=C(O)c1cc(-c2ccccc2)nc2ccccc12 | inactive | inactive |  | inactive | inactive
18 | CC(C)C(=O)Nc1ncc(-c2cc(C(F)F)nn2-c2c(Cl)cccc2Cl)s1 | inactive | inactive | inactive | inactive | inactive
19 | COc1ccc(Cc2ccc(NC(N)=O)cc2)cc1-c1cccc(Cl)c1 | inactive | inactive | inactive | inactive | inactive
20 | COCCOc1nc(-c2ccc(Cl)c(Cl)c2)n(-c2ccc(NC(=O)CCl)cc2)n1 | inactive | inactive | inactive | inactive | inactive
21 | CS(=O)c1ccc(-c2nc(-c3ccc(F)cc3)c(-c3ccncc3)[nH]2)cc1 (stereo not given) | inactive | 25.5 µM (active) | inactive | inactive | inactive
22 | CS(=O)(=O)N(Cc1ccco1)CC(O)Cn1c2ccccc2c2ccccc21 (stereo not given) | inactive | inactive | inactive | inactive | inactive
23 | O=C(O)c1ccccc1C(=O)Nc1ccc(-c2ccccc2)cc1 | inactive | inactive | 23.9 µM (active) |  | 23.9 µM (active)

Row | Compound | Potency [1] | Potency [2] | Potency [3] | Potency [4] | Potency [5]
24 | CCOC(=O)C1=C(N)Oc2ccc(Br)cc2C1C(C#N)C(=O)OCC (stereo not given) | inactive | inactive | inactive |  | inactive
25 | COCCOC(=O)C1=C(C)NC2=C(C(=O)CC(c3ccccc3OC)C2)C1c1cccc(O)c1 (stereo not given) | inactive | inactive | inactive | inactive | inactive
26 | Cc1ccc(Nc2cc(-c3cccc(N4C(=O)c5ccccc5C4=O)c3)ncn2)cc1NS(C)(=O)=O | inactive | inactive | inactive | inactive | inactive
27 | O=C(NC1CCOCC1)c1ccc(-c2cc(-c3cn[nH]c3-c3ccccn3)ccn2)cc1 | inactive | inactive | inactive | inactive | inactive
28 | COc1cc(Nc2ncc(F)c(Nc3ccc4c(n3)NC(=O)C(C)(C)O4)n2)cc(OC)c1OC | inactive | inactive | inactive |  | inactive
29 | CC(C)n1nc(-c2ccc3oc(N)nc3c2)c2c(N)ncnc21 | inactive | inactive | inactive | inactive | inactive
30 | C[C@@H](O)[C@H]1C(=O)N2C(C(=O)O)=C(S[C@@H]3CN[C@H](C(=O)N(C)C)C3)[C@H](C)[C@H]12 |  | inactive |  |  | 
31 | CO[C@@H](C(=O)N1Cc2[nH]nc(NC(=O)c3ccc(N4CCN(C)CC4)cc3)c2C1)c1ccccc1 |  | inactive |  |  | 
32 | COc1ccc(C2CC(c3ccccc3)=NN2c2ccc(S(N)(=O)=O)cc2)cc1 (stereo not given) |  |  |  | inactive | inactive
33 | Cc1ccn(-c2ccc(-c3ncco3)cc2)c(=O)c1-c1ccc2nc(N)ncc2c1 |  |  | inactive | inactive | inactive
34 | O=C1c2ccccc2-[n+]2ccc3c([nH]c4ccccc43)c21 |  | inactive |  |  | 
35 | COc1ccc2cc(-c3nc(-c4ccc(S(C)=O)cc4)[nH]c3-c3ccncc3)ccc2c1 (stereo not given) | inactive |  | inactive | inactive | inactive
36 | NS(=O)(=O)c1ccc(NC2=CC(=O)c3ccccc3C2=O)cc1 |  | inactive |  |  | 
37 | O=C(O)c1cc(O)c2c(c1)C(=O)c1cccc(O)c1C2=O |  | inactive |  |  | 
38 | CC(C)(C)OC(=O)N[C@H]1CCCCCC=C[C@@H]2C[C@@]2(C(=O)NS(=O)(=O)C2CC2)NC(=O)[C@@H]2C[C@@H](OC(=O)N3Cc4cccc(F)c4C3)CN2C1=O |  |  | inactive | inactive | inactive
39 | NC(=O)c1ccc2nc(-c3ccc(Oc4ccc(Cl)cc4)cc3)[nH]c2c1 |  |  | 3.38 µM (active) | inactive | inactive
40 | CC(=O)Oc1cc2c(s1)CCN(C(C(=O)C1CC1)c1ccccc1F)C2 (stereo not given) |  | inactive |  |  | 
41 | CCNc1cc(NC2CCC(O)CC2)nc(Nc2ccc3c(ccn3Cc3ccccc3)c2)n1 (stereo not given) |  | inactive |  |  | 
42 | O=C1C(Cl)=C(NCCN2CCOCC2)C(=O)c2ncccc21 |  | inactive |  |  | 
43 | N#C[C@H]1C[C@H]2C[C@@H]2N1C(=O)[C@@H](N)C12CC3CC(CC(O)(C3)C1)C2 |  | inactive |  |  | 
44 | CO[C@H]1C(=O)[C@]2(C)[C@@H](OC)C[C@H]3OC[C@@]3(OC(C)=O)[C@H]2[C@H](OC(=O)c2ccccc2)[C@]2(O)C[C@H](OC(=O)[C@H](O)[C@@H](NC(=O)OC(C)(C)C)c3ccccc3)C(C)=C1C2(C)C |  | inactive |  |  | 
45 | Cc1ccccc1C(C(=O)NC1CCCCC1)N(C(=O)Cn1ccnc1C)c1cccc(F)c1 (stereo not given) |  | inactive | inactive | inactive | inactive
46 | NS(=O)(=O)c1cccc2c1C(=O)c1cccc(O)c1C2=O |  | inactive |  |  | 

Row | Compound | Potency [1] | Potency [2] | Potency [3] | Potency [4] | Potency [5]
47 | COc1cccc([C@@H](C)NCCCc2ccccc2Cl)c1 |  | inactive |  |  | 
48 | OC[C@@H](O)[C@H](O)[C@H](O)[C@@H](O)CO |  | inactive |  |  | 
49 | COc1ccc(C2Sc3ccccc3N(CCN(C)C)C(=O)C2OC(C)=O)cc1 (stereo not given) |  | inactive | inactive | inactive | inactive
50 | O=c1cc(N2CCOCC2)oc2c(-c3cccc4c3sc3ccccc34)cccc12 |  | inactive |  |  | 
51 | COc1ccc2cccc(CCNC(C)=O)c2c1 |  | inactive |  |  | 
52 | NC(=O)c1cccc2[nH]c(-c3ccc([C@H]4CCCN4)cc3F)nc12 |  |  |  | inactive | inactive
53 | Oc1ccc(C2=Cc3ccc(O)cc3OC2)cc1 |  | inactive |  |  | 
54 | CN(C)C1CCN(C(=O)c2ccc(NC(=O)Nc3nc(N4CCOCC4)nc(N4CCOCC4)n3)cc2)CC1 |  | inactive | inactive | inactive | inactive
55 | C[C@H](NC(=O)c1sccc1OCc1ccc(Cl)cc1)c1ccccc1 |  | inactive |  |  | 
56 | CO[C@H]1C[C@@H]2CC[C@@H](C)[C@@](O)(O2)C(=O)C(=O)N2CCCC[C@@H]2C(=O)O[C@H]([C@@H](C)C[C@@H]2CC[C@H](O)[C@H](OC)C2)CC(=O)[C@H](C)C=C(C)[C@@H](O)[C@@H](OC)C(=O)[C@H](C)C[C@H](C)C=CC=CC=C1C |  | inactive |  |  | 
57 | N#Cc1ccc(NC(=O)Nc2ccccc2Br)c2n[nH]nc12 |  | inactive |  |  | 
58 | O=C(O)Cc1cccc2ccccc12 |  | inactive |  |  | 
59 | O=C(Nc1cccc(Br)c1)c1cccc(S(=O)(=O)N2CCCCCC2)c1 |  | inactive | inactive | inactive | inactive
60 | C=C1C(=O)OC(CCCCCCCC)C1C(=O)O (stereo not given) |  | inactive |  |  | 
61 | COc1ccc2c(Oc3ccc(NC(=O)c4c(C)n(CC(C)(C)O)n(-c5ccccc5)c4=O)nc3)ccnc2c1 |  | inactive | inactive | inactive | inactive
62 | CN(C)Cc1ccc(-c2nc3cccc4c3n2CCNC4=O)cc1 | inactive |  | inactive | inactive | inactive
63 | CC(C)C[C@H](CC(=O)O)C(=O)N[C@@H](Cc1c[nH]c2ccccc12)C(=O)N[C@@H](C)c1ccccc1 |  | inactive |  |  | 
64 | CC(C)[C@H](CO)Nc1nc(Nc2ccc(C(=O)O)c(Cl)c2)c2ncn(C(C)C)c2n1 |  | inactive | inactive |  | inactive
65 | Cc1ccc(C(=O)Nc2cccc(C(F)(F)F)c2)cc1Nc1nc(-c2cccnc2)nc2c1cnn2C |  | inactive |  |  | 
66 | C[C@]12CCC3c4ccc(O)cc4CCC3C1CCC2=O (stereo not given in full) |  | inactive |  |  | 
67 | CO[C@H]1C=CO[C@@]2(C)Oc3c(C)c(O)c4c(O)c(c5c(c4c3C2=O)NC2(CCN(CC(C)C)CC2)N=5)=NC(=O)C(C)=CC=C[C@H](C)[C@H](O)[C@@H](C)[C@@H](O)[C@@H](C)[C@H](OC(C)=O)[C@H]1C |  | inactive | inactive |  | inactive
